In PubChem BioAssay AID488922 (Johns Hopkins Ion Channel Center, 2010):
In all, about 310,000 compounds went through this assay and about 3,800 (1.2%) were called active.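 How the source made its calls: active means ratio B-score over 3 SD below the library mean, with starting fluorescence within 5 SD of its mean; inactive means the rest, inconclusive results apart.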 For the sample, actives were picked, then their nearest neighbours and some compounds at random.

These molecules were tested against Potassium channel subfamily K member 9 (Homo sapiens) (UniProt Q9NPC2) (assay: KCNK9 potassium channel inhibitors, primary screen, HEK293 cells, thallium flux (AID 488922;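 on B-score: negative B-score means less thallium flux so channel inhibition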)). Conditions: HEK293 KCNK9, FluxOR thallium flux fluorescence, at 10 µM; active compounds read low.
Sequence of Potassium channel subfamily K member 9 (Homo sapiens) (Q9NPC2 whole entry, looked up): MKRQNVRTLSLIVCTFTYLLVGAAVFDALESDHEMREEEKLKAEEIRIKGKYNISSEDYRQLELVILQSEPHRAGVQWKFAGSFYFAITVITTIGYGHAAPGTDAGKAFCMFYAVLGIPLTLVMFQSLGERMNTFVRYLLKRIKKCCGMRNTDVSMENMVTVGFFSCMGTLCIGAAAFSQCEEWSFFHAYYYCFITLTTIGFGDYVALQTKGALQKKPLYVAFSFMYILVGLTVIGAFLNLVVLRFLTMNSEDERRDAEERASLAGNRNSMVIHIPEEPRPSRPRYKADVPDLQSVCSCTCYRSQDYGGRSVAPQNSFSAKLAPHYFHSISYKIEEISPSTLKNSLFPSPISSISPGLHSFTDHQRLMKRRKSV
In the case of `Cc1ccc(C2(C)NC(=O)N(CC(=O)Nc3ccccc3C(=O)N3CCCCC3)C2=O)cc1` (stereo unspecified), the B-score is reported as “inactive”. With `CN(C)N=Nc1ccc2nc[nH]c2c1` the B-score was “inactive”. In the case of `Cc1ccccc1NC(=O)CNc1ccccc1N1CCCCC1`, the B-score is reported as “inactive”. `CC(=O)c1ccc(NC(=O)CCNS(=O)(=O)c2cc(Br)cnc2N)cc1` was tested, and the B-score was “inactive”. For `CCC(C)n1c(-c2cc(OC)c(OC)c(OC)c2)nc2nc3ccccc3nc21` (stereo unspecified), the B-score was -15.1 (active). In the case of `CC1CCC(NC(=O)CNC(=O)c2ccc3ccccc3c2)CC1` (stereo unspecified), the B-score is reported as “inactive”. For `N/C(=N\OC(=O)COc1ccc([N+](=O)[O-])cc1)c1ccc(Br)cc1`, the B-score was “inactive”. In the case of `FC(F)(F)c1cc(-c2cccs2)nc(NCc2ccco2)n1`, the B-score is reported as “inactive”. For `CCC[C@@H]1C[C@@]1(CCC)[C@@H](NC(=O)c1ccccc1)c1ccc(C(=O)OC)cc1`, the B-score was “inactive”. With `O=C(CN1CCCCCC1)NCCN1C(=O)S/C(=C\c2ccccc2Cl)C1=O` the B-score was “inactive”. With `CCOCCCNC(=O)Cc1cc(=O)[nH]c(=O)[nH]1` the B-score was “inactive”. In the case of `O=C(O)CN1CCN(C(c2ccccc2)c2ccccc2)CC1`, the B-score is reported as “inactive”. With `CN(Cc1ccccc1)C(=O)COC(=O)c1ccccc1Nc1ccccc1` the B-score was “inactive”. In the case of `COc1ccc(-c2csc3ncnc(N4CCN(S(=O)(=O)c5cccc(F)c5)CC4)c23)cc1`, the B-score is reported as “inactive”. With `O=C(Nc1ccccc1Cl)/C(Cl)=C(\Cl)S(=O)c1ccccc1` (stereo unspecified) the B-score was -6.6 (active). With `CN1C2CCC1/C(=C\c1ccccc1Cl)C(=O)/C2=C\c1ccccc1Cl` the B-score was -8.6 (active). In the case of `COc1ccc(NC(=O)C(=O)NCC(=O)Nc2cccc(C(F)(F)F)c2)cc1`, the B-score is reported as “inactive”. In the case of `O=C(N/N=C/c1cccnc1)c1cc2ccccc2cc1O`, the B-score is reported as “inactive”. For `Cc1cc(=O)[nH]c(Nc2cccc(Br)c2)n1`, the B-score was “inactive”. In the case of `CC(C)(C)n1nnnc1C(c1ccc2ncccc2c1)N1CCSCC1` (stereo unspecified), the B-score is reported as “inactive”. `CCCCCCCCCCOC(=O)Cn1c(COc2ccc(C)cc2)[n+](C)c2ccccc21` was tested, and the B-score was -11.4 (active). With `Cc1ccc(Cl)cc1NC(=S)N(CCN(C)C)Cc1cccs1` the B-score was “inactive”. For `CCSc1nnc(-c2cc3c(s2)-c2ccccc2CC3)o1`, the B-score was “inactive”. For `CCOCCCNc1nc(-c2ccccc2)nc2ccccc12`, the B-score was “inactive”. For `CCCCCCCCCCOC(=O)Cn1c(COc2cccc(OC)c2)[n+](C)c2ccccc21`, the B-score was -17.1 (active). `O=C(COc1ccc(Cl)cc1Cl)NCCCNC(=O)c1cnccn1` was tested, and the B-score was “inactive”. `CCn1c(COc2cccc(OC)c2)nnc1SCC(=O)N1CCOCC1` was tested, and the B-score was “inactive”. In the case of `Cc1ccc2nc(COc3ccc(N(C)S(=O)(=O)c4ccccc4)cc3)cc(=O)n2c1`, the B-score is reported as “inactive”. For `CCCC(=O)Nc1ccccc1N1CCN(C(=O)c2ccccc2)CC1`, the B-score was “inactive”. For `CN(C)Cc1ccccc1C1(O)c2ccccc2CSc2ccccc21` (stereo unspecified), the B-score was -6.84 (active). For `C/C(=N\N(C)C)c1ccc(OCCOc2ccc([N+](=O)[O-])cc2)cc1`, the B-score was “inactive”.
